Data published in the supplement of paper PMC11001985.
A number with no mark means an inactive call.

compound: C#CCNC(=O)CCSSCCC(=O)NCCc1ccc(C=O)c(C=O)c1; assay: lysine labeling ratio R10:1 (500 µM / 50 µM probe), SILAC-ABPP in living cells; higher = lower intrinsic lysine reactivity toward the probe, active = 2 or less; conditions: HeLa; probe concentrations 500 vs 50 µM
In short: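 For each lysine, R is the median over forward and reverse replicates of the filtered median MS1 peptide ratio of high probe to low probe. The probe, an alkyne-tagged, disulfide-linked lysine probe, was given at 500 µM or 50 µM to living SILAC light and heavy HeLa cells in PBS at room temperature, with label swaps. Values are capped at 20.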

UniProt O14786, sequence (O14786 whole entry): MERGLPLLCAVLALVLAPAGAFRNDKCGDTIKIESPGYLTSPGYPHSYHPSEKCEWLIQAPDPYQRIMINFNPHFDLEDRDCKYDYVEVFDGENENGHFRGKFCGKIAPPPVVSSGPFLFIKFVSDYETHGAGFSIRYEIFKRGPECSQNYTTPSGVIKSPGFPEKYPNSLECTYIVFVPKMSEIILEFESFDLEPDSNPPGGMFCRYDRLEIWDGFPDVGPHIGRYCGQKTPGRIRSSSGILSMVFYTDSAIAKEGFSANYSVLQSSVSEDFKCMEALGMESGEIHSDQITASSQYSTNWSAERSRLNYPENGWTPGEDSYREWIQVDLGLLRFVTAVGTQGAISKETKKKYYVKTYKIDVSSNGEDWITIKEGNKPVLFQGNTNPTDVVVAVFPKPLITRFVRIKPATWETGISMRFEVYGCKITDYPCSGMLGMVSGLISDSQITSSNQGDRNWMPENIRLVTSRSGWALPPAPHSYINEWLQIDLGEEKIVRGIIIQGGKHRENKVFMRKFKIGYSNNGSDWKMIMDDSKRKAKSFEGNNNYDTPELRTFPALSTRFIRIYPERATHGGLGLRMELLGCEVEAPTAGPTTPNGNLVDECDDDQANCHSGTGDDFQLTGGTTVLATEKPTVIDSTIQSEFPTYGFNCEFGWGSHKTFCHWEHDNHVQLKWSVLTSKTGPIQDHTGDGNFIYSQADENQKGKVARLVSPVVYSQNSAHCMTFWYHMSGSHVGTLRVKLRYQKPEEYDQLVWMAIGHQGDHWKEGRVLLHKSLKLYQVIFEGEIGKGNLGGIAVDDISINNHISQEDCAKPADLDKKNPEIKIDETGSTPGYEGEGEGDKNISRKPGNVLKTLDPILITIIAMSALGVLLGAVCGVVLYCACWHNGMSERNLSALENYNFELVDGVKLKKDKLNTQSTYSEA
UniProt P07942, sequence (P07942 whole entry): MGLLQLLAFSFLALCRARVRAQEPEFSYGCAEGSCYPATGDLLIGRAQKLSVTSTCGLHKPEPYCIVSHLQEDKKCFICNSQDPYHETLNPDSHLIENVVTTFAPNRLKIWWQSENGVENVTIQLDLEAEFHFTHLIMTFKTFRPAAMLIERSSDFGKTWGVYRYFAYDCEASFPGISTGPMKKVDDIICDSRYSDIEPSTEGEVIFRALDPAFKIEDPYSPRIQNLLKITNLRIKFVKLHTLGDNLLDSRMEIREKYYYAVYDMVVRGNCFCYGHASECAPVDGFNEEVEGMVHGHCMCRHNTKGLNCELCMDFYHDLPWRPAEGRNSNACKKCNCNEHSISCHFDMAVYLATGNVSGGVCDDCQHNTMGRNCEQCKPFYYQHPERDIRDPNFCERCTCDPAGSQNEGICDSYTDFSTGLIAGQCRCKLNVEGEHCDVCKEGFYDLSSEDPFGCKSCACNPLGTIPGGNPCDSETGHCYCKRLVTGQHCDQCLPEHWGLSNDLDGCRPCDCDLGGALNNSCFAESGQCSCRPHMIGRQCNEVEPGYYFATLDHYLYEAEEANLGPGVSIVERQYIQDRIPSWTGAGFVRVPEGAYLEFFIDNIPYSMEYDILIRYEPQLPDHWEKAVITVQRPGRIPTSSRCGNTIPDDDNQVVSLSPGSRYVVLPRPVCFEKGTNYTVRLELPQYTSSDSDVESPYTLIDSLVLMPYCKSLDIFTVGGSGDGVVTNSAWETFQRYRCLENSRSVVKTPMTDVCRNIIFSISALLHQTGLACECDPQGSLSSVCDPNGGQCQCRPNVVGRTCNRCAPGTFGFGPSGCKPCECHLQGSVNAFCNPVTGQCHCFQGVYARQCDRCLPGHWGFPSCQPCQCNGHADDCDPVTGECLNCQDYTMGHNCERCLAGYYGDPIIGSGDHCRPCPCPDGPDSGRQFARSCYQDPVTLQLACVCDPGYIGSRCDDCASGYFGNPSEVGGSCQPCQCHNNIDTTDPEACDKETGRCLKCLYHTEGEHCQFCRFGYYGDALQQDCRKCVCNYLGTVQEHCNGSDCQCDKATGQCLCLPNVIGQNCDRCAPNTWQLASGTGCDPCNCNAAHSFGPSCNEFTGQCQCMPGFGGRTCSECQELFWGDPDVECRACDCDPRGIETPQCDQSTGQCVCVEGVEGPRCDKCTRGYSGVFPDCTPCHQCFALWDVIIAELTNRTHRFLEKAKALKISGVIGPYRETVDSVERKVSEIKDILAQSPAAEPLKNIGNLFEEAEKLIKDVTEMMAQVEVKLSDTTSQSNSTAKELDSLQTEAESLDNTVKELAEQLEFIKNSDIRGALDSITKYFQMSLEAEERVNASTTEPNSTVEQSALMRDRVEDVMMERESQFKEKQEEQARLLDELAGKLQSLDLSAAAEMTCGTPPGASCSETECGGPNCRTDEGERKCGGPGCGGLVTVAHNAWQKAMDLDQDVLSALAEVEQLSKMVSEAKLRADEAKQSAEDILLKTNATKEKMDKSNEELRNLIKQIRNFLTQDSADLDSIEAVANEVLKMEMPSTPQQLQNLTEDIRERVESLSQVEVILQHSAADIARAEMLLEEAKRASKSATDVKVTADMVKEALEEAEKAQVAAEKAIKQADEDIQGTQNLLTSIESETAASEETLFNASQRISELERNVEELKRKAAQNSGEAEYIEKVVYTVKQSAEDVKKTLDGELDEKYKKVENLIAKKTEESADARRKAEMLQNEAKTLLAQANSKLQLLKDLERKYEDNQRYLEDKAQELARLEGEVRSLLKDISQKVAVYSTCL
UniProt Q01082, sequence (Q01082 whole entry): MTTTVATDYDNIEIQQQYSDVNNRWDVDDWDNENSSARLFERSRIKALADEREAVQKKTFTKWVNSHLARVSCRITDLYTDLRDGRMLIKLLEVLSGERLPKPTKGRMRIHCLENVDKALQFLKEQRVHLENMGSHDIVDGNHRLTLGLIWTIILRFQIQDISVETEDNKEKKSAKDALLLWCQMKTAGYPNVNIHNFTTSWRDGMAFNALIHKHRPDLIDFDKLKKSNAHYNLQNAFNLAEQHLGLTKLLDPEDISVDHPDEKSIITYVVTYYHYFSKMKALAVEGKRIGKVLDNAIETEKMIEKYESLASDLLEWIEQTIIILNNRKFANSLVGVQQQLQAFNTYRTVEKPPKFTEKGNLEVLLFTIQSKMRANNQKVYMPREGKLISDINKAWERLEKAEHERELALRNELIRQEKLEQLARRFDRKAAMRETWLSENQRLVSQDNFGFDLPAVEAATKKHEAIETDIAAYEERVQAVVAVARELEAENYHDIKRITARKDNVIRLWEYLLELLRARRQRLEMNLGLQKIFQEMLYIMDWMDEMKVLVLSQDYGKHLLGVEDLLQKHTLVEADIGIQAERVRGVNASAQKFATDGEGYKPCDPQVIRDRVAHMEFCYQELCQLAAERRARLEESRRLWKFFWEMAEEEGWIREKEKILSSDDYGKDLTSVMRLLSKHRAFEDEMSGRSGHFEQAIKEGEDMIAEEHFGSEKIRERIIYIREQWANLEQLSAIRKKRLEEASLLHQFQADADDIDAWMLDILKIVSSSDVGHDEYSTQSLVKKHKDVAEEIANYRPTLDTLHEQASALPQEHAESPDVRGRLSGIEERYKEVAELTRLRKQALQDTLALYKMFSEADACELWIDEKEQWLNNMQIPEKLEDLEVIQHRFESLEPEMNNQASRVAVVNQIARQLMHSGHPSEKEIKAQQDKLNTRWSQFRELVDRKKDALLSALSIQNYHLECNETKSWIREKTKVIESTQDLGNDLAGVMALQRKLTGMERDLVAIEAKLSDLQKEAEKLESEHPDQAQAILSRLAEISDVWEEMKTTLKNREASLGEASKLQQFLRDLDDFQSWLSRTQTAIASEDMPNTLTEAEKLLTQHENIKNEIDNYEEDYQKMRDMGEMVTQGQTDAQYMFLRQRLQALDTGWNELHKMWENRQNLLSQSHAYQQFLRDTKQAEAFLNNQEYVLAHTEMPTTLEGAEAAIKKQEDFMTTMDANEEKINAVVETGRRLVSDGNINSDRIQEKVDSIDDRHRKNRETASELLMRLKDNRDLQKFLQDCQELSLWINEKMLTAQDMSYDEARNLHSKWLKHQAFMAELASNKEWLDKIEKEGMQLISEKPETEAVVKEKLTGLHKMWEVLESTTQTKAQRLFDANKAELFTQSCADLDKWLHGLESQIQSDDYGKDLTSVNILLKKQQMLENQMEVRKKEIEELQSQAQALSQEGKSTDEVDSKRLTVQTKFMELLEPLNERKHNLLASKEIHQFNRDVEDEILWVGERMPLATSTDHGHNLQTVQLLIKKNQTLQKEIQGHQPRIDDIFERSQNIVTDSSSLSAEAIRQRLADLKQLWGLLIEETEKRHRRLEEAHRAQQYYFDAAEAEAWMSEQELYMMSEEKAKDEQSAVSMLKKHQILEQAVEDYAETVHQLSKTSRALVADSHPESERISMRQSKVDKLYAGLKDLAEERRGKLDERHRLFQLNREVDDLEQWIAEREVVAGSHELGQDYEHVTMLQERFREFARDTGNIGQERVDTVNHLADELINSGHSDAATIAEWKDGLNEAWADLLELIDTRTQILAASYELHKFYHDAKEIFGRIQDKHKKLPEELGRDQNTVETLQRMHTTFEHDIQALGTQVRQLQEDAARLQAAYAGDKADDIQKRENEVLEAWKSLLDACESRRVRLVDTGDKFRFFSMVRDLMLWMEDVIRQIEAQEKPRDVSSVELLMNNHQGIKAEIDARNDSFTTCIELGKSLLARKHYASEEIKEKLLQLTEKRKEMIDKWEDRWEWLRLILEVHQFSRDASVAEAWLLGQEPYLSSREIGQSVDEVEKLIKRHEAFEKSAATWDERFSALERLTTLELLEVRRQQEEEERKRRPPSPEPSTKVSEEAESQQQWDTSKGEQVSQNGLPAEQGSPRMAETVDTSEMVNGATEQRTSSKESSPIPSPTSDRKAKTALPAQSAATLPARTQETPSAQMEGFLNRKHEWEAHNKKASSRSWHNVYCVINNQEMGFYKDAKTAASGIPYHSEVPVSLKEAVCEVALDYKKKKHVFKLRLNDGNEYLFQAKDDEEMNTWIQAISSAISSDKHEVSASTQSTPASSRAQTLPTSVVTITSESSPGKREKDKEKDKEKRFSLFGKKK

Row | Target | lysine labeling ratio R10:1
1 | VIM (lysine site: K445) (UniProt P08670) | 10.9
2 | NRP1 (lysine site: K504) (UniProt O14786) | 6.03
3 | UniProt Q9H336 (lysine site: K242) | 2.36
4 | IGF2R (lysine site: K2338) (UniProt P11717) | 1.29 (active)
5 | MYH9 (lysine site: K299) (UniProt P35579) | 2.23
6 | NUCB1 (lysine site: K183) (UniProt Q02818) | 3.16
7 | HSPA9 (lysine site: K206) (UniProt P38646) | 2.48
8 | ATP2A2 (lysine site: K757) (UniProt P16615) | 1.36 (active)
9 | LAMB1 (lysine site: K1368) (UniProt P07942) | 1.59 (active)
10 | THBS1 (lysine site: K50) (UniProt P07996) | 4.26
11 | GANAB (lysine site: K48) (UniProt Q14697) | 3.47
12 | ACSL3 (lysine site: K706) (UniProt O95573) | 3.43
13 | P4HB (lysine site: K114) (UniProt P07237) | 6.39
14 | LAMC1 (lysine site: K1041) (UniProt P11047) | 2.18
15 | UniProt Q32P28 (lysine site: K437) | 1.13 (active)
16 | LAMB1 (lysine site: K1492) (UniProt P07942) | 4.06
17 | DDX23 (lysine site: K196) (UniProt Q9BUQ8) | 1.64 (active)
18 | UniProt P04439 (lysine site: K92) | 3.31
19 | IMPDH2 (lysine site: K511) (UniProt P12268) | 3.35
20 | FGB (lysine site: K422) (UniProt P02675) | 2.18

Row | Target | lysine labeling ratio R10:1
21 | UniProt P62258 (lysine site: K125) | 1.05 (active)
22 | DDX5 (lysine site: K236) (UniProt P17844) | 2.34
23 | UniProt P60660 (lysine site: K26) | 1.69 (active)
24 | HNRNPM (lysine site: K651) (UniProt P52272) | 2.28
25 | SPTBN1 (lysine site: K1878) (UniProt Q01082) | 4.5
26 | ANPEP (lysine site: K836) (UniProt P15144) | 0.79 (active)
27 | HNRNPA1 (lysine site: K166) (UniProt P09651) | 7.94
28 | WASF2 (lysine site: K109) (UniProt Q9Y6W5) | 1.24 (active)
29 | TGFBI (lysine site: K53) (UniProt Q15582) | 1.28 (active)
30 | DBN1 (lysine site: K248) (UniProt Q16643) | 0.855 (active)
31 | EEF1G (lysine site: K241) (UniProt P26641) | 1.4 (active)
32 | TFPI (lysine site: K64) (UniProt P10646) | 1.41 (active)
33 | PTPRM (lysine site: K375) (UniProt P28827) | 5.3
34 | YBX1 (lysine site: K137) (UniProt P67809) | 7.5
35 | ITGAV (lysine site: K535) (UniProt P06756) | 1.58 (active)
36 | CADM1 (lysine site: K93) (UniProt Q9BY67) | 4.95
37 | DSG2 (lysine site: K451) (UniProt Q14126) | 0.823 (active)
38 | NRP1 (lysine site: K231) (UniProt O14786) | 5.85
39 | UniProt Q9UHI8 (lysine site: K619) | 2.67
40 | CALD1 (lysine site: K534) (UniProt Q05682) | 0.785 (active)
